# Data published in PubChem BioAssay (Tox21).
# Several values for one entry are separate records, joined by “and”; a condition that tells them apart may be missing. Equal values may be shown once. Inconclusive results are not listed. Where a call stands in place of a potency, no number is given. Activity calls are given as the source filed them. Unless noted, calls follow the shape of the dose curve; as a rule, active = well fitted curve in the direction sought with a large enough effect in the repeat runs; inconclusive = weak or mixed curves; inactive = no such curve, though single readings can be large; an effect the other way counts as inactive or inconclusive.
# Columns and labels:
# [1] = qHTS assay to identify small molecule agonists of the peroxisome proliferator-activated receptor delta (PPARd) signaling pathway - cell viability counter screen (AID 743211); also: nearly all actives have a fitted effect of over 55% in size
# Outline: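 Following 5 h plating at 37 C and 5% CO2, PPARd UAS-bla HEK293H cells took up test compounds for 17 h. Viability was quantified by luminescence 30 min after CellTiter-Glo addition at room temperature.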
# [2] = biological target: Peroxisome proliferator-activated receptor delta (Homo sapiens) (UniProt Q03181); assay: qHTS assay to identify small molecule agonists of the peroxisome proliferator-activated receptor delta (PPARd) signaling pathway (AID 743212; calls by dose curve)
# Outline: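 A PPARd-bla HEK293H line with beta-lactamase under an Upstream Activator Sequence is treated with compounds at 37 C. Substrate loading for 2 h at room temperature precedes the fluorescence measurement.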
# [3] = biological target: Peroxisome proliferator-activated receptor delta (Homo sapiens) (UniProt Q03181); assay: qHTS assay to identify small molecule antagonists of the peroxisome proliferator-activated receptor delta (PPARd) signaling pathway (AID 743215; active = well fitted inhibition curve with a large enough effect in the signal ratio in the repeat runs, not every such curve was filed as active; the % refers to the signal ratio;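 also: cells stimulated with agonist L165041 at 300 nM final during compound exposure; series mostly up to about 62 µM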)
# Outline: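 PPARd UAS-bla HEK293H cells were pre-incubated 5 h at 37 C, then given test compounds in DMSO plus agonist L165041 (300 nM final). After 17 h at 37 C, beta-lactamase FRET substrate was added; fluorescence read after 2 h at room temperature.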
# [4] = biological target: Bile acid receptor (Homo sapiens) (UniProt Q96RI1); assay: qHTS assay to identify small molecule antagonists of the farnesoid-X-receptor (FXR) signaling pathway (AID 743217; active = well fitted inhibition curve with a large enough effect in the signal ratio in the repeat runs, not every such curve was filed as active; the % refers to the signal ratio)
# Outline: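 FXR-UAS-bla HEK 293T cells pre-incubated 5 h at 37 °C, then exposed to compounds with chenodeoxycholic acid (50 uM final) for 16 h at 37 °C. Beta-lactamase reporter read by LiveBLAzer B/G FRET substrate fluorescence after 2 h at room temperature.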
# [5] = qHTS assay to identify small molecule agonists of the farnesoid-X-receptor (FXR) signaling pathway - cell viability counter screen (AID 743218); also: nearly all actives have a fitted effect of over 45% in size
# Outline: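 FXR-UAS-bla HEK 293T cells, plated 5 h at 37 C, were exposed to compounds for 16 h at 37 C. CellTiter-Glo was then added to the same wells as the bla readout; luminescence read after 30 min at room temperature.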
# [6] = biological target: Bile acid receptor (Homo sapiens) (UniProt Q96RI1); assay: qHTS assay to identify small molecule agonists of the farnesoid-X-receptor (FXR) signaling pathway (AID 743220; active = well fitted activation curve with a large enough effect in the signal ratio in the repeat runs, not every such curve was filed as active; the % refers to the signal ratio)
# Outline: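 Beta-lactamase reporter under UAS control in GeneBLAzer FXR HEK 293T cells (5000/well) measured with LiveBLAzer FRET substrate after 2 h at room temperature. Compound exposure lasted 16 h at 37C.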
# [7] = qHTS assay to identify small molecule antagonists of the farnesoid-X-receptor (FXR) signaling pathway - cell viability counter screen (AID 743221; active = well fitted cell-killing curve with a large enough effect in the repeat runs, not every such curve was filed as active; also: nearly all actives have a fitted effect of over 50% in size)
# Outline: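 Compound effects on cell number were measured as CellTiter-Glo luminescence in HEK 293T cells expressing FXR-UAS-bla, after 16 h at 37 C with 50 uM CDCA (final).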
# [8] = qHTS assay to identify small molecule agonists of the vitamin D receptor (VDR) signaling pathway - cell viability counter screen (AID 743224); also: series mostly up to about 63 µM; nearly all actives have a fitted effect of over 50% in size
# Outline: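 VDR-bla cells were preincubated 4 h at 37C/5% CO2, then exposed to compounds for 16 h. After the 2 h room-temperature bla FRET read, CellTiter-Glo was added to the same wells and luminescence read after 30 min.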
# [9] = qHTS assay to identify small molecule antagonists of the vitamin D receptor (VDR) signaling pathway - cell viability counter screen (AID 743225); also: nearly all actives have a fitted effect of over 50% in size
# Outline: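 In this counter screen, VDR-bla HEK 293T cells receive test compound plus 3 nM final calcitriol for 16 h at 37C. Room-temperature steps of 2 h with the beta-lactamase substrate, then 30 min with CellTiter-Glo, precede the luminescence read.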
# [10] = qHTS assay to identify small molecule agonists of the NFkB signaling pathway (AID 1159509; active = well fitted curve in the direction sought with a large enough effect in the signal ratio in the repeat runs, not every such curve was filed as active; the % refers to the signal ratio; also: series mostly up to about 61 µM)
# Outline: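 NFkB-bla ME-180 cells carry a beta-lactamase reporter under an NF-kB response element. They were plated overnight, then exposed to compounds for 5 h at 37 C. Read-out is LiveBLAzer FRET after 1.5 hr at room temperature (405 nm excitation; 460/530 nm emission).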
# [11] = qHTS assay to identify small molecule agonists of the NFkB signaling pathway - cell viability counter screen (AID 1159515; calls by dose curve; also: series mostly up to about 61 µM; nearly all actives have a fitted effect of over 55% in size)
# Outline: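 NFkB-bla ME-180 cells, 2,000/well, were plated overnight at 37 C, 5% CO2, then exposed to compounds in DMSO for 5 hr. After the bla FRET read, CellTiter-Glo was added to the same wells; luminescence was read after 30 min at room temperature.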
# [12] = qHTS assay to identify small molecule agonists of the endoplasmic reticulum stress response signaling pathway (AID 1159516; active = well fitted activation curve with a large enough effect in the signal ratio in the repeat runs, not every such curve was filed as active; the % refers to the signal ratio)
# Outline: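 CellSensor ESRE-bla HeLa cells, carrying a beta-lactamase reporter driven by the ER stress response element, were plated overnight and exposed to compounds for 5 hr at 37 C. Reporter activity was read as FRET substrate fluorescence after 2 hr at room temperature.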
# [13] = qHTS assay to identify small molecule agonists of the endoplasmic reticulum stress response signaling pathway - cell viability counter screen (AID 1159517; calls by dose curve; also: series mostly up to about 61 µM; nearly all actives have a fitted effect of over 50% in size)
# Outline: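 CellTiter-Glo was added to wells already read for beta-lactamase FRET, and luminescence was recorded 30 min later. Cells: ESRE-bla HeLa, 1,500 per well, compound exposure 5 hr at 37 C.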
# [14] = qHTS assay to identify small molecule antagonists of the retinoid-related orphan receptor gamma (ROR-gamma) signaling pathway - cell viability counter screen (AID 1159520); also: nearly all actives have a fitted effect of over 50% in size
# Outline: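 Tet-on ROR gamma CHO cells (1,000/well) were plated 4 hr, given compounds in DMSO for 2 hr at 37 C, then induced with 1 uM final doxycycline for 16 hr. Viability was read as ATP by CellTiter-Glo luminescence after 30 min.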
# [15] = qHTS assay to identify small molecule agonists of the AP-1 signaling pathway - cell viability counter screen (AID 1159525; calls by dose curve; also: nearly all actives have a fitted effect of over 55% in size)
# Outline: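 ME-180 AP-1-bla, 2500 cells/well, Opti-MEM + 0.5% dialyzed FBS; overnight 37 °C; cpd 15-pt titration, 5 h 37 °C; CellTiter-Glo 30 min RT; luminescence read; normalised to TOAB and DMSO controls.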
# [16] = qHTS assay to identify small molecule agonists of the AP-1 signaling pathway (AID 1159526; calls by dose curve)
# [17] = qHTS assay to identify small molecule antagonists of the peroxisome proliferator-activated receptor delta (PPARd) signaling pathway - cell viability counter screen (AID 743213); also: nearly all actives have a fitted effect of over 50% in size
# Outline: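 Luminescence from CellTiter-Glo, added after the bla read and incubated 30 min at room temperature, gives viability of HEK293H PPARd-bla cells exposed to compounds for 17 h at 37 C with 300 nM L165041.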
# [18] = biological target: Nuclear receptor ROR-gamma (Homo sapiens) (UniProt P51449); assay: qHTS assay to identify small molecule antagonists of the retinoid-related orphan receptor gamma (ROR-gamma) signaling pathway (AID 1159521; also: nearly all actives have a fitted effect of over 50% in size; also: potency is read from the fitted curve at half-maximal effect)
# Outline: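 Screening format: cell-based luciferase reporter in CHO cells with doxycycline-inducible RORγ. Compound pre-exposure lasts 2 h, doxycycline is 1 uM final, induction runs 16 h at 37 C, and ONE-Glo luminescence is read.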
# [19] = biological target: Vitamin D3 receptor (Homo sapiens) (UniProt P11473); assay: qHTS assay to identify small molecule agonists of the vitamin D receptor (VDR) signaling pathway (AID 743222; calls by dose curve)
# Outline: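 VDR-bla cells were plated 4 h at 37C/5% CO2, then exposed to compounds in DMSO for 16 h. After LiveBLAzer B/G FRET substrate addition and 2 h at room temperature, beta-lactamase reporter fluorescence was read.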
# [20] = biological target: Vitamin D3 receptor (Homo sapiens) (UniProt P11473); assay: qHTS assay to identify small molecule antagonists of the vitamin D receptor (VDR) signaling pathway (AID 743223; active = well fitted inhibition curve with a large enough effect in the signal ratio in the repeat runs, not every such curve was filed as active; the % refers to the signal ratio)
# Outline: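 Beta-lactamase activity in VDR-bla cells is measured by FRET substrate fluorescence (2 h, room temperature) after cells spend 16 h at 37C with test compound and 3 nM final 1alpha,25-dihydroxyvitamin D3.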
# Bile acid receptor (Homo sapiens), sequence (Q96RI1 whole entry, looked up): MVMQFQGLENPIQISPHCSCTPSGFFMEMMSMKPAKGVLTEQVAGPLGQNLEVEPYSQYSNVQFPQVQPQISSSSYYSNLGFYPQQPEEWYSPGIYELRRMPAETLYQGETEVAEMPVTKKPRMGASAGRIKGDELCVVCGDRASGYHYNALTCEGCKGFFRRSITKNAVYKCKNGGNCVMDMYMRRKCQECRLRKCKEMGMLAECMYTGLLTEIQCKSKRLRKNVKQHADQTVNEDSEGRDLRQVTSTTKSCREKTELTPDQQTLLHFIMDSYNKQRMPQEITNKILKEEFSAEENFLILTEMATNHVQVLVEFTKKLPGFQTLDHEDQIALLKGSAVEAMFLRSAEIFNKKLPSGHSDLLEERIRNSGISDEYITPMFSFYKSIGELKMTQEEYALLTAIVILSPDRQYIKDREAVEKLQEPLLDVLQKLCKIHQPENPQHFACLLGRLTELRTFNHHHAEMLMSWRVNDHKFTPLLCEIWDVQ
# Vitamin D3 receptor (Homo sapiens), sequence (P11473 whole entry, looked up): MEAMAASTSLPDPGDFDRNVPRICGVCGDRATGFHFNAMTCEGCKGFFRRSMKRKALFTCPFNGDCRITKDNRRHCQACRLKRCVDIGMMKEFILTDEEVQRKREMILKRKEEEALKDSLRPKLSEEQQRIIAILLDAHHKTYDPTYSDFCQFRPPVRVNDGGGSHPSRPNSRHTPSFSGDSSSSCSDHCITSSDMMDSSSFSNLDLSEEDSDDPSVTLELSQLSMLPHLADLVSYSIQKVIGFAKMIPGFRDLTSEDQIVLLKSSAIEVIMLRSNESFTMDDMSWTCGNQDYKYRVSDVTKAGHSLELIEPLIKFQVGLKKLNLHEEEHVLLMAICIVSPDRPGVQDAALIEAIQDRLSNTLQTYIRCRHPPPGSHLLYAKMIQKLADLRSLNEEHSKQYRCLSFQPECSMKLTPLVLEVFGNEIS
# Peroxisome proliferator-activated receptor delta (Homo sapiens), sequence (Q03181 whole entry, looked up): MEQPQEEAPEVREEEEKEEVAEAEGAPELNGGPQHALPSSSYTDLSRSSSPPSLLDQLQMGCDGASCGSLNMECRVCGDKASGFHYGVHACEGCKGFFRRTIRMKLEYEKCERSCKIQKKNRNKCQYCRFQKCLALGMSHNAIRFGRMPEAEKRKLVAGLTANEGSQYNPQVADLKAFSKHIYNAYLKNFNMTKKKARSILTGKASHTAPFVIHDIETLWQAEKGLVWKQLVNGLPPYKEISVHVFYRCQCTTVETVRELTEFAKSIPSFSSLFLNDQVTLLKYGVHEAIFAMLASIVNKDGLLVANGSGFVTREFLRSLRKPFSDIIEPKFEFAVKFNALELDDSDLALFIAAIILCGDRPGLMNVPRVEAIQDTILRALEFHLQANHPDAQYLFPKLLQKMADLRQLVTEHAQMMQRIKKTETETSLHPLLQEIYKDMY
SMILES,Potency [1],outcome [2],outcome [3],outcome [4],Potency [5],outcome [6],Potency [7],Potency [8],outcome [9],outcome [10],outcome [11],outcome [12],outcome [13],outcome [14],outcome [15],Potency [16],outcome [17],Potency [18],outcome [19],outcome [20]
COP(=S)(OC)SCN1C(=O)c2ccccc2C1=O,inactive,inactive,inactive,inactive,inactive,inactive,inactive,inactive,inactive,inactive,inactive,inactive,inactive,inactive,inactive,inactive,,,,
O=C(O)c1cc(Oc2ccc(C(F)(F)F)cc2Cl)ccc1[N+](=O)[O-],inactive,,,,inactive,,inactive,inactive,inactive,inactive,inactive,inactive,inactive,inactive,inactive,inactive,inactive,inactive,,
CN(C)C(=O)C(c1ccccc1)c1ccccc1,inactive,inactive,,,inactive,,inactive,inactive,inactive,inactive,inactive,inactive,inactive,inactive,inactive,inactive,,inactive,inactive,
C=CC(=O)OCC(CC)CCCC (stereo not given),inactive,,,,inactive,,inactive,inactive,inactive,inactive,inactive,inactive,inactive,inactive,inactive,inactive,,inactive,inactive,
CNC(=O)O/N=C/C(C)(C)S(C)(=O)=O,inactive,,,,inactive,,inactive,inactive,inactive,inactive,inactive,inactive,inactive,inactive,inactive,inactive,,inactive,,
C/C=C/c1ccc2c(c1)OCO2,inactive,,,,inactive,,inactive,inactive,inactive,inactive,inactive,inactive,inactive,inactive,inactive,inactive,inactive,inactive,inactive,inactive
O=C(O)C(Br)Br,inactive,,,inactive,inactive,inactive,inactive,inactive,inactive,inactive,inactive,inactive,inactive,inactive,inactive,inactive,,inactive,inactive,inactive
Oc1ccc(Cl)cc1,inactive,,,,inactive,,inactive,inactive,inactive,inactive,inactive,inactive,inactive,inactive,inactive,inactive,,inactive,inactive,inactive
Cc1ccc(N)cc1,inactive,,,,inactive,,inactive,inactive,inactive,inactive,inactive,inactive,inactive,inactive,inactive,inactive,inactive,inactive,,
c1ccc2c(c1)CCCC2,inactive,,,inactive,inactive,inactive,inactive,inactive,inactive,inactive,inactive,inactive,inactive,inactive,inactive,inactive,inactive,inactive,inactive,inactive
C[C@]12CC[C@H](O)CC1=CC[C@@H]1[C@@H]2CC[C@]2(C)C(=O)CC[C@@H]12,inactive,inactive,,,inactive,,inactive,inactive,inactive,,inactive,inactive,inactive,inactive,inactive,inactive,inactive,24.4 µM (active) and 24.3 µM (active),,
O=C(O)CCCc1ccc(N(CCCl)CCCl)cc1,inactive,inactive,inactive,inactive,inactive,inactive,inactive,inactive,inactive,inactive,inactive,inactive,inactive,,inactive,inactive,inactive,,inactive,inactive
Cc1ccc(N=C=O)cc1N=C=O,inactive,,,,inactive,,inactive,inactive,inactive,inactive,inactive,inactive,inactive,inactive,inactive,inactive,inactive,inactive,inactive,inactive
